Measurements published in PubChem BioAssay AID618 (Sanford-Burnham Center for Chemical Genomics, 2007).
Among all 87,000 compounds or so, about 540 (0.62%) were called active. Where a call stands in place of a potency, no number is given. How the calls were made is not given here. For the sample, actives were picked, then their nearest neighbours and some compounds at random. Potency and affinity values are given separately.

Experiment: inhibitors of MT1-MMP promoter transcription, cell-based, luciferase reporter, luminescence (AID 618);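 further: actives suppress MT1-MMP promoter-driven transcription so potencies describe inhibitors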
Conditions: MT1-MMP promoter luciferase reporter cells

| Compound | outcome |
| --- | --- |
| O=C(NCCCn1ccnc1)c1noc2c1CCc1ccccc1-2 | inactive |
| CCCOC(=O)c1[nH]c2c(c1C)C(=O)CC(c1ccc(OC)c(OC)c1)C2 (configuration not stated) | inactive |
| COc1ccc(C2=Nn3c(nnc3-c3ccccc3OC)SC2)cc1OC | active |
| O=C(OCc1nnc(-c2ccc(Cl)cc2)o1)c1ccc(=O)n(Cc2ccccc2)n1 | inactive |
| N#CC1=C(N)SC(N)=C(C#N)C1C1CC=CCC1 (configuration not stated) | inactive |
| COC(=O)c1ccc(C(=O)OC)c(NC(=O)CCC(=O)O)c1 | inactive |
| Nc1ccc2nc(-c3ccccc3)[nH]c2c1 | inactive |
| O=C(Nc1ccccc1)NC1CC2CCC(C1)N2Cc1nnnn1Cc1ccc2c(c1)OCO2 (configuration not stated) | inactive |
| CCOc1cc(OCC)cc(C(=O)O)c1 | inactive |
| Cc1nnc2ccc(N3CCN(C(=O)c4ccccc4)CC3)nn12 | inactive |
| COc1cc(C(=O)N/N=C\c2ccccc2)c([N+](=O)[O-])c(OC)c1OC | inactive |
| COc1ccc(-n2c(Cc3cccn3C)nnc2SCC(=O)Nc2cccc(NC(C)=O)c2)cc1 | inactive |
| COCc1cc(C)nc2sc(C(=O)Nc3nccs3)c(N)c12 | inactive |
| Nc1nc(-c2cccc(Br)c2)cs1 | inactive |
| O=C(CSc1nnc(-c2ccncc2)n1Cc1ccco1)N1c2ccccc2Sc2ccc(Cl)cc21 | inactive |
| CN(C1=NC(=O)C(CC(=O)Nc2ccc(Br)cc2)S1)c1ccc(O)cc1 (configuration not stated) | inactive |
| Cc1ccc(Nc2cc(C)nn2-c2nc(C)cc(C)n2)cc1 | inactive |
| COC(=O)Cc1ccc(NC(=O)c2ccc(C)c(C)c2)cc1 | inactive |
| CC(=O)c1cccc(NC(=O)c2cc3ccccn3n2)c1 | inactive |
| CCOc1ccc(C(=O)N2CCCC2)cc1OC | inactive |
| CC(=O)N(c1ccc(Cl)cc1)c1c[nH]c2ccccc12 | inactive |
| O=C(Nc1cnc2ccccc2c1)c1cccnc1 | inactive |
| CCCCOC(=O)Nc1ccc(C(N)=O)cc1 | inactive |
| Cc1nnc(SCc2cnc(-c3ccc(C(C)C)cc3)s2)n1C | active |
| CC(C)CCNC(=O)C1C2C=CC3(CN(Cc4ccccc4Cl)C(=O)C13)O2 (configuration not stated) | inactive |
| Cc1[nH]nc2c1C(C1CC=CCC1)C(C#N)=C(N)O2 (configuration not stated) | active |

| Compound | outcome |
| --- | --- |
| CCOC(=O)CNC(=O)c1sc2nc(C)cc(C)c2c1N | inactive |
| CCOC(=O)N1CCN(C(=O)c2ccc(CS(=O)(=O)c3ccc(OC)cc3)o2)CC1 | inactive |
| CCOC(=O)C1CCN(Cc2ccccc2C)CC1 | inactive |
| COc1cc(C2C(C#N)=C(C)NC3=C2C(=O)c2ccccc23)cc(OC)c1OC (configuration not stated) | active |
| CCN(CC)C(=O)C(C)N(C#N)c1nc(NC(C)C)nc(NC(C)C)n1 (configuration not stated) | inactive |
| CC1=CC(=C2C(=O)c3ccccc3C2=O)C=C(C)N1C | inactive |
| Cc1cc(C(=O)Nc2nc3c(s2)CCCC3)no1 | inactive |
| Cc1ccc2c(c1)c(=O)c1c3n2CCN(C(=O)CCl)C3CC1 (configuration not stated) | active |
| CC(=O)N1CCN(CCN=CC2=C(O)CC(c3ccc(Cl)cc3)CC2=O)CC1 (configuration not stated) | inactive |
| COc1cc(C2C(C#N)=C(N)Oc3cc(C)oc(=O)c32)cc2c1OCO2 (configuration not stated) | inactive |
| COc1cccc2c1C(=O)c1c(O)c3c(c(O)c1C2=O)C[C@@](O)(C(=O)CO)C[C@@H]3O[C@H]1C[C@H](N)[C@H](O)[C@H](C)O1 | inactive |
| CCCc1cc(C(=O)Nc2nnc(C)s2)cs1 | inactive |
| O=C1CS/C(=C/C(=O)c2ccccc2)N1 | inactive |
| O=C(c1cc(-c2ccccc2)on1)N1CCCC1 | inactive |
| CCSc1nnc(NC(=O)CSc2nccn2-c2cccc(C)c2C)s1 | inactive |
| CSc1nc2sc3c(c2c(=O)n1C)CCC(C)C3 (configuration not stated) | inactive |
| CCOc1cc(/C=N/n2cnnc2)cc(Br)c1O | inactive |
| CCOC(=O)C1C2C=CC3(CN(CCc4ccccc4)C(=O)C13)O2 (configuration not stated) | inactive |
| COc1ccc(-n2nnnc2S(=O)(=O)Cc2ccc(C(=O)O)cc2)cc1 | inactive |
| COc1ccc(OC)c(Nc2cc(-c3ccccc3)nc(N)n2)c1 | active |
| Cc1nc(SCc2cccc(Oc3ccccc3)c2)n[nH]1 | inactive |
| CCOC(=O)c1[nH]c(C)c(C(=O)Nc2cc(Cl)ccc2C)c1C | active |
| COc1cccc(-c2cc(C(=O)Nn3cnnc3)c3ccccc3n2)c1 | inactive |
| COc1ccc(N/C=C\C(=O)c2ccc3c(c2)OCO3)cc1 | inactive |
| CCOC(=O)N1CCN(C(=O)c2ccccc2Oc2ccccc2)CC1 | inactive |
| CC1C2CC(CC1(C)C)N(C(=O)Nc1ccc3nccnc3c1)C2 (configuration not stated) | inactive |

| Compound | outcome |
| --- | --- |
| Cc1cc(C(=O)CSc2nnc(-c3ccccc3F)o2)c(C)n1Cc1cccs1 | inactive |
| CCOC(=O)N1CCN(C(=O)CN(c2cccc(C(F)(F)F)c2)S(C)(=O)=O)CC1 | inactive |
| CN(C)CCCN1c2ccccc2Sc2ccc(C(F)(F)F)cc21 | inactive |
| O=C(N/N=C/C=C/c1ccccc1)c1ccccc1Br | inactive |
| CCOC(=O)C1CCN(Cc2ccc(F)cc2F)CC1 | inactive |
| CC(=O)Oc1ccc2oc(C)c(C(=O)N3CCOCC3)c2c1 | inactive |
| CC(C)=C1SC(N2CCN(Cc3ccccc3)CC2)=NC1=O | inactive |
| COc1ccc(NC(=O)/C(Cl)=C(/Cl)S(=O)Cc2ccc(C)cc2)cn1 (configuration not stated) | active |
| CCOc1ccc(NC(=O)CSc2nnc(Cn3c(=O)sc4ccccc43)n2C)cc1 | inactive |
| Cc1cc(C(=O)CSc2nc3ccc(Cl)cc3[nH]2)c(C)n1CC1CCCO1 (configuration not stated) | inactive |
| O=C1COc2ccc(C(=O)COC(=O)Cn3cnc4ccccc43)cc2N1 | inactive |
| CN1C(=O)c2c(sc3c2CC(C)(C)SC3)N2CCN=C12 | inactive |
| Cc1onc(-c2ccccc2)c1C(=O)Nc1cc(C(F)(F)F)ccc1N1CCOCC1 | active |
| O=c1ccc2ccc(OCc3nnc(-c4ccccc4Br)o3)cc2o1 | inactive |
| Cc1ccc(-c2nc3ccccn3c2NC(=O)c2ccco2)cc1 | inactive |
| Oc1ccc(Nc2nc(-c3ccc4ccccc4c3)cs2)cc1 | active |
| CCCCCOC(=O)CSc1n[nH]c(=O)[nH]c1=O | inactive |
| c1coc(-c2nnc(NC3=NCCC3)o2)c1 | inactive |
| Cc1ccc2c(c1)c1c3n2CCN(C(=O)C2CC2)C3CCC1 (configuration not stated) | inactive |
| CCCCNC(=O)n1c(SC)nc2ccccc21 | inactive |
| N#Cc1cc(N)c(Nc2ccccc2)cc1C#N | inactive |
| O=C(Nc1cccnc1)c1c(F)c(F)c(F)c(F)c1F | inactive |
| Cn1c(=O)c2c(nc(SCCCC#N)n2Cc2c(F)cccc2Cl)n(C)c1=O | inactive |
| CN1C=CC(=C2C(=O)c3ccccc3C2=O)C=C1 | inactive |
| COCCn1c(C)cc(C(=O)COC(=O)c2n[nH]c3ccccc23)c1C | active |
